# A selection: hits, their analogues and other compounds. The true share with any hit is near 4%.
# Peg3 promoter – inhibitors of Peg3 promoter | HeLa PEG-Prom luciferase reporter, luminescence, overnight | inhibition, % at 20 µM | hit rate 1.7% among 360,000 | AID 588405;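 active = inhibition of at least 50% at 20 µM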
# TROY NFkB inh – TROY signaling inhibition. Q293 LMP1-TROYcd NF-kB luciferase reporter, 4 h. inhibition, % at 10 µM. hit rate 0.98% among 360,000;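 active = compounds whose plate-normalised and pattern-corrected inhibition of the luciferase reporter signal at the single screening dose is 50% or more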
# KKLEB tox – CF airway cell cytotoxicity counter-screen; AID 602141; hit rate 0.36% among 360,000; activity change (cytotoxicity), % at 5 µM; KKLEB CF airway cells viability, ATPlite luminescence, overnight; stronger effect = lower value; cells stimulated with P. aeruginosa culture filtrate;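 active = corrected activity change at or below -50% at 5 µM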
# HIF-2a block – inhibitors of HIF-2a | 786-0 RCC cells HIF-2a reporter, luciferase luminescence, overnight | inhibition, % at 18.8 µM | hit rate 0.72% among 360,000;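 active = inhibition of the luminescence signal of 40% or more relative to plate controls, in a single-dose primary screen at 18.75 µM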
# TWEAK Fn14 block – inhibitors of TWEAK-Fn14 interaction signaling. hit rate 2% among 360,000. inhibition, % at 10 µM. TWEAK-stimulated Fn14 reporter cells, luciferase luminescence, 8 h. AID 1159606; in the data active = inhibition above about 50%
# CF NFkB inh – inhibitors of cystic fibrosis induced NF-kB | KKLEB NF-kB-GFP reporter, PAF-induced, GFP fluorescence overnight | inhibition, % at 5 µM | AID 588850 | hit rate 0.86% among 360,000;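 active = at least 50% inhibition at 5 µM, scaled per plate between neutral and stimulator controls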;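 also: PAF is a Pseudomonas aeruginosa culture filtrate used as stimulus; plate controls were PAF-stimulated DMSO wells for no effect and unstimulated DMSO wells for full effect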
# The depositor's hits bear a star; . = not tested or not shown.
SMILES,Peg3 promoter,TROY NFkB inh,KKLEB tox,HIF-2a block,TWEAK Fn14 block,CF NFkB inh
CCN1CCN(c2ccc(Nc3ccnc4ccccc34)cc2)CC1,61.1*,12.5,-18.5,20.3,5.9,35.0
S=c1[nH]nc(-c2cc(-c3ccccc3)n[nH]2)n1/N=C/C(Br)=C/c1ccccc1,107.9*,-35.7,-76.9*,26.4,75.4*,104.4*
N#Cc1cnn2c1nc(N1CCCCC1)c1ccccc12,51.4*,27.8,-40.3,25.0,20.0,43.1
COc1ccccc1CNc1nc(NCCOc2ccccc2Cl)c2sccc2n1,59.6*,41.1,-28.9,-9.0,38.8,18.0
O=C(c1ccc(S(=O)(=O)N2CCCCC2)cc1)N1CCCC(C(F)(F)F)C1 (stereo not given),-3.4,-15.8,-6.9,8.3,8.3,17.6
O=C(Cc1ccccc1)Nc1ccccc1C(=O)NCC1CCCO1 (stereo not given),-10.0,-12.7,9.1,-4.8,1.2,14.5
O=C(NCCCCCCNC(=O)OCc1ccccc1)OCc1ccccc1,1.5,-7.5,-10.7,1.3,4.0,-11.3
O=C(NCc1ccco1)C1(S(=O)(=O)c2ccccc2)CC=CC1,-22.4,-12.0,-3.7,-27.3,-7.5,-5.8
CC1=NOC(=O)/C1=C\c1ccc(-c2ccc(Cl)c(C(=O)O)c2)o1,0.1,19.7,12.7,16.0,-17.9,-18.6
Nc1cccc(-c2nc3ccccc3s2)c1,-134.9,21.6,-1.9,-66.7,33.7,-16.9
Cc1ccc(OCc2nc(-c3ccccn3)n[nH]2)cc1,-135.7,-36.1,0.3,-140.5,-42.0,-4.9
CCN1C(=O)[C@H]2[C@@H](c3ccc(C(F)(F)F)cc3)N[C@]3(CCCN(Cc4cccn4C)C3=O)[C@H]2C1=O,5.2,-1.3,-10.7,7.8,10.9,13.1
CC(C)c1c(C(=O)N/N=C/c2cccc(OCc3ccccc3)c2)nnn1-c1nonc1N,-9.6,57.9*,-6.6,-117.4,42.9,-8.5
CC(=O)Nc1nc(-c2ccc([N+](=O)[O-])cc2)cs1,-38.3,-41.5,22.5,-61.6,-6.5,-32.0
O=S(=O)(Nc1cc2nc3ccccc3nc2n1Cc1ccccc1)c1ccc(Cl)cc1,22.6,49.3,-10.5,-6.4,96.3*,51.8*
O=C(Nc1nc(-c2cccs2)cs1)c1ccc(S(=O)(=O)N2CCCCC2)cc1,22.7,38.1,1.3,-6.7,59.3*,-8.1
CCn1cc(C(=O)NCc2cccc(C(F)(F)F)c2)c(=O)c2ccc(C)nc21,18.7,-34.6,-11.7,-13.8,21.1,18.8
CCOC(=O)c1sc(Nc2ccccc2Cl)nc1C,-289.6,-51.1,-4.6,-340.2,-39.7,17.4
CC(C)(C)C(c1nc2ccccc2[nH]1)n1c(-c2ccsc2)nc2ccccc21 (stereo not given),.,.,.,0.9,.,.
CCC(C)c1ccc2oc(-c3ccc(NC(=O)Cn4cnc5c(=O)n(C)c(=O)n(C)c54)cc3)nc2c1 (stereo not given),-192.2,63.6*,0.2,-149.4,34.4,1.3
COC(=O)C1CCN(C(=O)COC(=O)c2ccc(OC)c(S(=O)(=O)N3CCCc4ccccc43)c2)CC1,-25.3,33.6,8.0,2.0,50.7*,-3.4
COc1ncnc2c1ncn2CCCNCCCN1CCCC1=O,1.4,-1.7,11.7,7.8,-15.1,-1.5
COc1cc(Br)c(/C=C/c2ccc3cccc(O)c3n2)cc1OC,-47.2,7.7,-3.1,-11.4,-21.9,12.7
CCCCN1C=CC(=C2N=c3cccc([N+](=O)[O-])c3=N2)C=C1,-61.3,23.8,0.3,-55.3,36.1,-10.5
CCCOc1ccc(/C=C2/C(=O)ON=C2C)cc1OCC,50.4*,-18.1,-8.3,35.8,4.0,2.5
SMILES,Peg3 promoter,TROY NFkB inh,KKLEB tox,HIF-2a block,TWEAK Fn14 block,CF NFkB inh
CCN(CC)CCCN(C(=O)c1ccco1)c1nc(-c2ccc(C)cc2)cs1,57.2*,-21.9,-15.2,9.9,1.8,21.4
O=C(NC1CCCC1)C(c1cccs1)N(Cc1ccco1)C(=O)c1csnn1 (stereo not given),-7.8,-5.0,0.2,18.7,12.8,-8.4
O=C(Nc1ccc2c(c1)OCCO2)C(c1ccncc1)n1c(=O)c(-c2cc3ccccc3[nH]2)nc2ccccc21 (stereo not given),.,.,.,-135.8,.,.
CC(=O)N1CCN(Cc2nc3cc(NC(=O)c4ccccc4Cl)ccc3n2C)CC1,5.0,-9.3,11.0,10.3,13.2,-14.6
CC(=O)c1cccc(NC(=O)c2ccc3c(=O)n4c(nc3c2)CCCCC4)c1,-30.2,-21.2,-4.6,-41.6,3.5,-19.1
Cc1ccc([N+](=O)[O-])cc1NC(=O)c1ccc2c(c1)OCO2,-1.6,-1.9,4.8,-37.3,-6.8,4.8
Cc1ccc(-n2cnc3cc(NCc4cccs4)ccc32)cc1,-244.3,-16.4,-9.1,-131.5,42.4,8.1
O=C(CCc1nc(-c2ccc(Cl)cc2)no1)NCc1ccccc1CN1CCOCC1,10.9,84.2*,-19.3,-1.5,0.0,7.6
COc1ccc(C(=O)/C=C/c2ccc(OC)c(Cn3nnc4ccccc43)c2)cc1,51.7*,7.2,-33.8,35.7,36.1,17.7
O=Nc1c2cc(-c3ccccc3)[nH]nc-2c2ccccc12,10.4,70.7*,-10.9,-50.0,80.1*,-77.0
CC1(C(=O)O)CCN1C(=O)c1ccccc1F (stereo not given),-1.0,4.7,0.8,8.6,2.6,13.1
CCc1csc(CCNC(=O)C2CCC(=O)N(Cc3cccc(C(F)(F)F)c3)C2)n1 (stereo not given),-2.8,-15.3,4.3,6.9,6.7,8.6
CN(Cc1ccccc1)C(=O)c1[nH]cnc1C(=O)Nc1ccccc1F,-1.4,-7.0,2.3,-1.7,-9.4,9.2
C(=C\c1ccccc1)/C=N/Nc1nc(N2CCCCC2)nc(N2CCCCC2)n1,51.0*,11.5,-15.9,0.6,-47.2,-1.5
COC(C(=O)C(O)C(C)O)C1Cc2cc3cc(OC4CC(OC5CC(O)C(O)C(C)O5)C(O)C(C)O4)c(C)c(O)c3c(O)c2C(=O)C1OC1CC(OC2CC(OC3CC(O)C(OC)C(C)O3)C(O)C(C)O2)C(O)C(C)O1 (stereo not given),99.7*,7.6,-33.8,-29.7,85.4*,90.4*
O=C(CNC1CCCC1)Nc1ccc(N2CCCCCC2)cc1,-1.4,-1.9,12.6,-6.1,4.4,-16.2
Cc1ccc(C(=O)Nc2sc3c(c2C(=O)O)CCCCC3)o1,-159.6,-30.6,8.4,-125.1,64.8*,-5.7
Cc1ccc(CNC(=O)C2CCCN2C(=O)Nc2ccc(F)cc2)cc1 (stereo not given),11.7,3.4,9.6,20.3,-8.8,3.0
C[C@H]1COC2=C1C(=O)C(=O)c1c2ccc2c1CCCC2(C)C,47.5,31.0,-2.9,-49.9,35.8,56.6*
COc1ccc2[nH]c3c(NCCC4=CCCCC4)ncnc3c2c1,-128.8,27.9,-14.1,-245.5,79.1*,16.3
Cc1cc2nc(-c3ccc(SCc4ccccc4C#N)nc3)[nH]c2cc1C,-93.0,64.0*,-10.7,-160.9,58.4*,3.5
CCc1nn2cc(C(=O)c3cc(Cl)ccc3O)cnc2c1-c1ccc(F)cc1,28.3,65.4*,-42.9,-0.5,64.3*,41.6
CCN(CC)c1ccc(C=Nc2cccc(S(=O)(=O)N3CCOCC3)c2)c(O)c1,1.5,10.3,-3.2,4.2,1.7,-21.1
